# In ChEMBL document CHEMBL4513216, “Probing the Open Global Health Chemical Diversity Library for Multistage-Active Starting Points for Next-Generation Antimalarials” (ACS Infect Dis, 2020):
# About 2,100 (3.2%) of roughly 65,000 compounds showed an effect of 50% or more. The median lay at about -52%. The sample holds strong results, similar compounds and a random draw of the others, so the mix is not that of the screen.
# Tested on: Plasmodium falciparum
# Test: Screen against P. falciparum Asexual Blood Stage (ABS), at 5uM
# Format: functional, Dd2
# Settings: tested at 5 uM
row,SMILES,INHIBITION
1,Cc1nnc(-c2cccc(N3CCC(NC(C)CC(C)C)CC3)c2)s1 (centres undefined),-15.1%
2,CN1CCN(Cc2cccnc2)C2(CCN(c3ncccn3)C2)C1=O (centres undefined),-162%
3,Cn1cc(N2CCC3(CCCN(Cc4ccc(F)cc4)C3)C2=O)cn1 (centres undefined),-69.1%
4,CC(C)c1n[nH]c(C(=O)Nc2cc[nH]n2)c1Br,-208%
5,CC(=O)Nc1cccc(OCCNC(=O)N(C)Cc2ccccc2)c1,-47.8%
6,FC(F)(F)Cn1cc(NCc2cscn2)cn1,-19.1%
7,O=C(NC1CCCC1)c1ccnc(C2CCNCC2)c1,-131%
8,Cc1nc(CNCC(C)c2nc3ccccc3o2)cs1 (centres undefined),-109%
9,CN(C)C1CCN(c2cc(-c3ccccc3)nc3ccnn23)C1 (centres undefined),51.3%
10,COc1c(F)cc(-c2cn(CCn3c(C)cc(C)nc3=O)nn2)cc1Cl,59.7%
11,CC(C)CN1C(=O)C2(CCN(CC3CCOCC3)C2)c2ccccc21 (centres undefined),39.6%
12,CC(Cn1cccn1)NC(=O)N1CCN(Cc2ccsc2)CC1 (centres undefined),-55.3%
13,CC(Nc1nc(-c2ccccc2)nc2c1CCNCC2)c1nccs1 (centres undefined),52.7%
14,Cc1nc(COc2ccc(OC3CCCCNC3=O)cc2)oc1C (centres undefined),-151%
15,COCCCNC(=O)Cc1nc(-c2ccncc2)n[nH]1,-95.8%
16,CC1CCCN(Cc2ccc(C(N)=O)cc2)C1 (centres undefined),-118%
17,Fc1cccc(N2CCCC3(CN(Cc4ccco4)CCO3)C2)c1 (centres undefined),43.7%
18,CN(CCOCC(F)(F)F)CC1CCN(CCO)CC1,19.4%
19,COc1ccccc1C1(CNc2nnc(C)c(C)c2C#N)CCOCC1,3.69%
20,Cc1cc(C)c2nc(CN3CC[C@@H](O)C3)cc(O)c2c1,-6.9%
21,CCC1c2ccsc2CCN1Cc1cc2c(cc1OC)OCCO2 (centres undefined),67.3%
22,Cc1ccccc1C1(C(=O)NCCN2CCCCC2C)CCOCC1 (centres undefined),28.2%

row,SMILES,INHIBITION
1,CC(C)(CO)NCc1nn(Cc2ccccc2)nc1-c1ccccc1,14.1%
2,CN(C)CC1CSCCCN1C(=O)Nc1ccc(C(C)(C)C)cc1 (centres undefined),-12.2%
3,CC(=O)N(Cc1ncc(C(C)C)o1)C1CCN(CCC#N)C1 (centres undefined),57%
4,Nc1ncc(-c2ccc(C(F)(F)F)cc2)c(C2CCCNC2)n1 (centres undefined),70.9%
5,COc1ccc(C[C@H]2CN(C3CCOCC3)CC[C@H]2OCC2CC2)cc1,68.4%
6,O=C(c1ccc[nH]1)N1C[C@@H]2CC[C@H]1CN(C1Cc3ccccc3C1)C2,-60.5%
7,c1ccc(Oc2ccc(OC34CCCN(CC3)C4)cc2)cc1 (centres undefined),40.7%
8,c1ccc(-c2cc(CNCCN3CCOCC3)c3nnnn3c2)cc1,-57.2%
9,CCc1nc(CNCC2CCCN2c2cccnn2)cs1 (centres undefined),58.7%
10,CCc1nnc(NC(=O)c2ccc(C3CCCN3CC(C)C)s2)s1 (centres undefined),-54.1%
11,CCSc1ncc(-c2cc(C3CCC3)nc(N)c2C#N)cn1,-28.9%
12,COc1ccc(C(=O)C2CCCN(c3cc(C#N)ccn3)C2)cc1F (centres undefined),-126%
13,Cc1nc2ccccn2c1CC(=O)N[C@@H]1CC[C@@H](N2CCOCC2)[C@@H]1O,-72.5%
14,COc1ccc(C2CCCN2C(=O)NCCn2ccnc2)cc1OC (centres undefined),-189%
15,Cc1cc(C(=O)NCc2ccnc(N3CCN(C)CC3)c2)c(C)s1,32.2%
16,CCC(=O)N1CCC2(CC1)C(c1cccnc1)CC(=O)N2CCOC (centres undefined),-104%
17,COCCN1CCCCC12CC(=O)N(c1cccc(C#N)c1)C2 (centres undefined),-132%
18,Cc1[nH]c2ccc(CNc3cc(C(=O)NC(C)C)ccn3)cc2c1C,-115%
19,O=C(NCCNC(=O)c1ccc(Br)cc1)c1ccc(O)cc1,30.3%
20,CC1c2ncc(Cn3cccn3)n2CCN1Cc1ccccn1 (centres undefined),-88.5%
21,O=S(=O)(NCC1(O)CCOc2ccccc21)c1ccc(Br)s1 (centres undefined),59.2%
22,Cc1csc2ncnc(N3CCC(Cn4cc(C(C)(C)O)nn4)CC3)c12,-46.7%

row,SMILES,INHIBITION
1,CCc1c(C)nc2ccccc2c1N1CCC(C(=O)NC)CC1,52.7%
2,CN1CCCCc2c1nc1c(c2N)CCC1,65.8%
3,Cc1ccc(-c2cc(C(=O)NCCCc3csc(N)n3)[nH]n2)o1,22%
4,CN1CCCC1CNC(=O)CCCOc1ccc(F)cc1 (centres undefined),48.7%
5,COC1(CNC(=O)NCCOc2ccccc2)CCSC1 (centres undefined),-45.4%
6,CCN1CCCC(O)(CNCc2ccccc2F)C1 (centres undefined),40.6%
7,N#Cc1ccc(CNCCc2cc(F)cc3c2OCOC3)cc1,-105%
8,CN1CCOC(CNCCOc2cccc(C#N)c2)C1 (centres undefined),-70.4%
9,CN1CCC2(Cc3ccccc3CN(C(=O)Cc3cccc(Cl)c3)C2)C1 (centres undefined),54.8%
10,O=C(N1CCOCC1)N1CCC2(CC1)CN(c1ccccn1)CCO2,-99.6%
11,CCC(N)c1ccccc1OCC(=O)N1CCCC1 (centres undefined),52.5%
12,NC(=O)c1ccn(COc2ccccc2Cl)n1,-63.1%
13,N#Cc1ccsc1NC(=O)CN1CCOC(Cn2cccn2)C1 (centres undefined),-49.6%
14,O=C(Nc1cccc(F)c1)C1CCCN1c1nccs1 (centres undefined),-77.8%
15,NC(=O)c1cccc(CN2CCc3c(ncn3C3CC3)C2)c1,-158%
16,CCCc1ccc(C(=O)N2Cc3c(Cn4ccnc4)nn(C)c3C2)cc1,-64.1%
17,CC(C)Nc1ncnc2c1CCN(C(=O)c1ccncc1F)CC2,-7.41%
18,C=C/C=c1\c(=C/C)oc2c(NCc3ccccc3)nc(C)nc12,3.94%
19,CC(=O)Nc1ccc(-c2cn(CCn3c(C)cc(C)nc3=O)nn2)cc1,-49.9%
20,N[C@@H]1CCN(Cc2ccccc2CS(=O)(=O)c2ccccc2)C[C@H]1O,-23.3%
21,O=C(NCc1cc[nH]n1)NCC(c1ccc(F)cc1)N1CCOCC1 (centres undefined),-39%
22,CCc1nnc2n1CCN(CC(=O)N1CCc3ccccc3C1)C2,-13.9%

row,SMILES,INHIBITION
1,O=S(=O)(Cc1c(F)cccc1Cl)NCCCN1CCCCCC1,50.1%
2,CC(C)COC(=O)N1CC(=O)N(CCc2ccccc2)CC(O)C1 (centres undefined),-47.8%
3,O=C(O)CC(NC(=O)c1ccccc1OC(F)F)c1cccs1 (centres undefined),-127%
4,COc1ccc(F)c(CN2CCCC3(CCN(C4CCOCC4)C3)C2)c1 (centres undefined),3.41%
5,CC(C)c1cnc(CN(C)C2CCN(CCc3cnn(C)c3)C2)o1 (centres undefined),-112%
6,Cc1nc(C)n(CC2CCCN2Cc2nc(N)c3ccccc3n2)n1 (centres undefined),-98.4%
7,COCCN(C)Cc1nc(-c2cccc(F)c2F)oc1C,-36.7%
8,Cc1ccc(N2C[C@H]3CCC[C@@H](CN(C)C)[C@H]3C2)nn1,-54.9%
9,Nc1ncc(-c2ccc(F)cc2)c(C2CCCNC2)n1 (centres undefined),50.3%
10,COc1ccc(C(C)NCc2c[nH]nc2C)cc1OC (centres undefined),-59.7%
11,Cc1nn(C)c2c(N3CCN(C(=O)C4CCCO4)CC3)ncnc12 (centres undefined),9.5%
12,CCCn1nccc1-c1cc(C2CCN(S(C)(=O)=O)CC2)ccn1,-114%
13,CCOC(=O)[C@]12CCCN(Cc3cccs3)C[C@H]1CN(C(C)C)C2,9.63%
14,COc1cc2c(cc1CNC(=O)C(C)n1ccnc1C(C)C)OCCO2 (centres undefined),11.4%
15,COCC1CC2(CCN(C(=O)c3ccco3)CC2)CN1C(C)C (centres undefined),24.5%
16,COCCN(Cc1ccc(C)cc1)CC1CCOC1 (centres undefined),-104%
17,CC(C)(C#N)c1ccccc1CN1CCC(N2CCCC2=O)CC1,-50.6%
18,Cc1ccc(CN2CCC3(CCC3NC(=O)c3ccn(C)c3)CC2)s1 (centres undefined),55.9%
19,Cc1csc(CCCNC(C)CC(=O)Nc2cccc(C)c2C)n1 (centres undefined),50.9%
20,COc1cc(CNCCc2cnn(C)c2)cc2c1OCO2,-26.5%
21,COc1ccc(-n2cnnc2SCC(=O)N(C)C(C)C)cn1,-60.2%
22,Fc1ccc(CN2CCC3(CC2)CCN(c2ncccn2)CC3)cc1,55%

row,SMILES,INHIBITION
1,Cc1ccc(C(CNCC2CC2)N2CCOCC2)s1 (centres undefined),26.8%
2,Cc1ccsc1C(Cc1ccccc1)NC(=O)CSCC(N)=O (centres undefined),-9.21%
3,COc1ccc(CN2CCc3ncnc(C4CC4)c3CC2)cc1,-30.4%
4,CN(C)C1CCCN(Cc2cccc(Cn3cccn3)c2)CC1 (centres undefined),34%
5,CC(C)CSCCCNC(=O)C1CCC1,-47.5%
6,Cc1cnc(-n2cnnc2)c(-c2cccc3c2CCNC3)c1,-35%
7,CC(C)(C(=O)NCC1CCN(Cc2cccnc2)C1)c1ccccc1 (centres undefined),53.2%
8,COc1ccc(CCN(C)C2CCCN(Cc3noc(C)n3)C2)cc1 (centres undefined),60.6%
9,Cc1nc(CCNC(=O)c2cc(C(C)C)nn2C)sc1C,-66%
10,CN(C)C(=O)COc1ccccc1CN1CCCC2(C1)CN(C)C(=O)O2 (centres undefined),-37.9%
11,COCCNCc1ccc(OCC(=O)NC(C)(C)C)cc1,-80.9%
12,NCC1CN(C(=O)c2cccc(-n3cccn3)c2)CCO1 (centres undefined),-21.2%
13,CC(C)c1ncc(Cl)c(C(=O)N2CCN(C3CCCC3)CC2)n1,-16.7%
14,CCc1nc(CN2CCCC(NCc3cccc(C(N)=O)c3)C2)no1 (centres undefined),-86.3%
15,Cc1n[nH]cc1CNC1CCN(c2ccccc2)CC1,-20.1%
16,Cn1cnc2c1C(COCc1ccccc1)N(Cc1ccncc1)CC2 (centres undefined),51.6%
17,OC[C@H]1CN(Cc2c(Cl)cncc2Cl)C[C@H]1CN1CCCCCC1,12.6%
18,CCn1c(C)cc(C(=O)N2CCC(NC(=O)c3ccc(C)o3)CC2)c1C,-31.2%
19,CCOCC(O)CN1CCN(C(=O)c2ccc(C)nc2)CC1 (centres undefined),60.7%
20,O=C(CCc1ccsc1)NC1CCN(c2cccc(F)c2)CC1,-55.7%
21,Cc1nnc(CN2C[C@@H]3CC[C@H]2CN(C2Cc4ccccc4C2)C3)o1,38.4%
